Rab9 prom act = activates the Rab9 promoter | Huh7 Rab9 promoter-luciferase reporter, luminescence, 24 h | Potency, µM (top dose mostly 9.22 µM), hits mostly activators | AID 485297 | 320,000 tested, 2.8% active; further: nearly all actives have a fitted effect of over 60% in size
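Luminescence read-out: Huh7 cells stably expressing Rab9-luciferase, treated 24 h with compound at 37 °C, then lysed with luciferase reagent for 10 min at ambient before reading.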
FLuc modulator = firefly luciferase modulation, counter-screen for miR-21 project; P08659; 360,000 tested, 6.9% active; purified FLuc, Km substrates, luminescence inhibition; AID 588342; Potency, µM (doses to about 57.5 µM), usual class: inhibitors; further: nearly all actives have a fitted effect of over 55% in size
Target sequence (P08659 whole entry, looked up): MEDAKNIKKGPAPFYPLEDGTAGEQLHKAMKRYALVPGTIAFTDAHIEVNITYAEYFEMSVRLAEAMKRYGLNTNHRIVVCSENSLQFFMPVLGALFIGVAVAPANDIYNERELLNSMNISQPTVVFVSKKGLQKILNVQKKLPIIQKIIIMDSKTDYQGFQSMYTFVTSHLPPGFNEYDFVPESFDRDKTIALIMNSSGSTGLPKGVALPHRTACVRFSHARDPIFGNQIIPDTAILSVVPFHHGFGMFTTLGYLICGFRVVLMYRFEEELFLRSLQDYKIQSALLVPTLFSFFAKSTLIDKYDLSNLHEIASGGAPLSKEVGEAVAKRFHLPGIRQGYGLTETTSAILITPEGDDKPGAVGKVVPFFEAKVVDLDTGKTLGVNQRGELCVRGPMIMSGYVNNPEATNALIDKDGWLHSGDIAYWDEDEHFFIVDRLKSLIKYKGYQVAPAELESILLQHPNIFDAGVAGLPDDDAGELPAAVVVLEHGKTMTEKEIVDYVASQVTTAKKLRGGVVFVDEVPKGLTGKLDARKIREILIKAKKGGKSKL
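Biochemical qHTS of compounds, final roughly 60 µM downward over six points, against 10 nM purified firefly luciferase using Km concentrations of substrates (10 uM D-luciferin, 10 uM ATP) in Tris acetate pH 7.5 buffer; luminescence output.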
SMN2 splice up = SMN2 splice variant enhancement | HEK293 SMN2-luciferase splicing reporter, luminescence, 30-36 h | Potency, µM (highest dose often 46.1 µM), actives largely listed as activators | 210,000 tested, 2.8% active; further: nearly all actives have a fitted effect of over 55% in size
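qHTS luciferase splicing reporter: luminescence rises when SMN2 exon 7 is included in transfected HEK293 cells. Compound exposure lasted 30-36 h at 37C, with 4.5 mM final sodium butyrate as control, followed by a ONE-Glo read.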
NPC1 prom act = activators of NPC1 promoter. Huh7 NPC1 promoter luciferase reporter, 24 h. Potency, µM (doses to about 9.22 µM), most hits filed as activators. 320,000 tested, 2.4% active; further: nearly all actives have a fitted effect of over 60% in size
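Readout is luciferase luminescence, reflecting NPC1 promoter activation in stably transfected Huh7 cells after 24 h compound exposure at 37 °C in reduced-serum medium with 10% FBS.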
ELG1 genotox = inducers of genotoxicity in HEK293T ELG1-luciferase cells; 330,000 tested, 1.3% active; HEK293T ELG1-luciferase reporter, luminescence, 16 h; Potency, µM (titrated, usually from 46 µM), usual class: activators; further: nearly all actives have a fitted effect of over 60% in size
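Genotoxic stress is detected as increased luminescence from luciferase-tagged ELG1 in HEK293T cells, measured with ONE-Glo after a 16 hr treatment at 37 °C.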
Luc counter = Kinase-Glo luciferase inhibition (counter-screen). Q27757. Kinase-Glo luciferase, ATP luminescence, 8 min. Potency, µM (series often up to 38.3 µM), usual class: inhibitors. 200,000 tested, 0.28% active; further: nearly all actives have a fitted effect of over 60% in size
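Compounds were added to a substrate mix at pH 7.2 (50 mM imidazole, 10 uM ATP, within the enzyme's linear range), followed by Kinase-Glo detection reagent; luminescence was measured after 8 minutes at ambient temperature.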
A number is an active result; [ ] = remark or other dose. The list is not random: actives were taken first. Their share in the collection is about 7.5%. The call rests on the fitted dose curve; in most records, active means well fitted curve in the direction sought with a large enough effect; inconclusive means small, poorly fitted or top-dose-only effect, or another doubt; inactive means no such curve, though single readings can be large; an effect the other way counts as inactive or inconclusive.

How did Cc1cc(OCC(=O)Nc2ccc3c(c2)OCCO3)ccc1Cl do in these assays?
Rab9 prom act: inactive; FLuc modulator: 19µM; SMN2 splice up: inactive; NPC1 prom act: inactive; ELG1 genotox: inactive; Luc counter: inactive

What do the screens show for `CCc1ccc(NC(=O)COc2cccc(-n3cnnn3)c2)cc1`?
Rab9 prom act: inactive; FLuc modulator: 19µM; NPC1 prom act: inactive; ELG1 genotox: inactive

Results for O=C1NCCN/C1=C\C(=O)c1ccccc1 ?
Rab9 prom act: inconclusive; FLuc modulator: inactive; SMN2 splice up: inactive; NPC1 prom act: inactive; ELG1 genotox: inconclusive; Luc counter: inactive

How did CCn1c(Cn2nnc(-c3ccccc3)n2)nnc1SCC(=O)Nc1ccc(C(C)=O)cc1 do in these assays?
Rab9 prom act: inactive; FLuc modulator: 19µM; SMN2 splice up: inactive; NPC1 prom act: inconclusive; ELG1 genotox: inactive; Luc counter: inactive

Results for Cc1ccc(/C=N/Nc2ccccn2)s1 ?
Rab9 prom act: inconclusive; FLuc modulator: 11µM; NPC1 prom act: inconclusive; ELG1 genotox: inconclusive

Results for CCCn1c(-c2ccc(F)cc2)nc2c(NCCCCN3CCCC3)nc(C)nc21 ?
SMN2 splice up: inactive; Luc counter: inactive

Results for CCc1ccc(CN2CCC(C(=O)Nc3ccc(Oc4ccccc4)nc3)CC2)o1 ?
Rab9 prom act: inactive; FLuc modulator: inactive; NPC1 prom act: inactive; ELG1 genotox: inactive

What do the screens show for `Cc1ccc(NC(=O)C(=O)C2C(=O)Nc3ccccc32)cc1` (stereo unspecified)?
Rab9 prom act: inconclusive; FLuc modulator: 12µM; NPC1 prom act: inconclusive; ELG1 genotox: inconclusive

How did CCCC(=O)N1c2ccccc2C(N(C(C)=O)c2ccccc2)CC1C (stereo unspecified) do in these assays?
Rab9 prom act: inactive; FLuc modulator: inactive; SMN2 splice up: inactive; NPC1 prom act: inactive; ELG1 genotox: inactive; Luc counter: inactive

How did Cc1cc(/C=C2\SC(N)=NC2=O)c(C)n1-c1ccc(F)cc1 do in these assays?
Rab9 prom act: inactive; FLuc modulator: 0.85µM; NPC1 prom act: inactive; ELG1 genotox: inactive; Luc counter: inactive

What do the screens show for `C=CCn1c(O)c(N=NC(=O)C(O)c2ccccc2)c2ccccc21` (stereo unspecified)?
Rab9 prom act: inactive; FLuc modulator: inactive; NPC1 prom act: inactive; ELG1 genotox: inactive

Results for Cc1ccc(-c2cc(C(=O)NC3=NCCS3)c3cc(Br)ccc3n2)o1 ?
Rab9 prom act: inactive; FLuc modulator: 6µM; SMN2 splice up: inactive; NPC1 prom act: inactive; ELG1 genotox: inactive; Luc counter: inactive

How did O=C(Nc1ccc(NC(=O)c2ccco2)nc1)c1ccco1 do in these assays?
Rab9 prom act: 0.32µM; FLuc modulator: 4.8µM; SMN2 splice up: 2.5µM; NPC1 prom act: 0.4µM; ELG1 genotox: inactive; Luc counter: inactive

How did CCCn1nnnc1SCC(=O)c1ccc2c(c1)OCCO2 do in these assays?
Rab9 prom act: inconclusive; FLuc modulator: 12µM; SMN2 splice up: inactive; NPC1 prom act: inconclusive; ELG1 genotox: inconclusive; Luc counter: inactive

How did COc1ccc(OCC(=O)Nc2ccc(C(=O)Nc3ccccc3C(=O)O)cc2)cc1 do in these assays?
Rab9 prom act: inactive; FLuc modulator: inconclusive; NPC1 prom act: inactive; ELG1 genotox: inactive

How did O=C(Nc1ncc2c(n1)-c1ccccc1CC2)c1ccccc1 do in these assays?
Rab9 prom act: inactive; FLuc modulator: inconclusive; SMN2 splice up: inactive; NPC1 prom act: inactive; ELG1 genotox: inactive; Luc counter: inactive

What do the screens show for `O=C(N/N=C/c1ccc[nH]1)c1cc(-c2ccc(Cl)cc2)nc2ccccc12`?
Rab9 prom act: inactive; FLuc modulator: 12µM; SMN2 splice up: inactive; NPC1 prom act: inactive; ELG1 genotox: inactive; Luc counter: inactive

What do the screens show for `COc1ccc(/C=C/c2cc(O)cc(O[C@H]3OC(CO)C(O)C(O)C3O)c2)cc1` (stereo partly specified)?
SMN2 splice up: inactive; Luc counter: inactive

What do the screens show for `CC(=O)c1sc(NC(=O)c2ccc(Cl)cc2)nc1C`?
Rab9 prom act: 1.4µM; FLuc modulator: inconclusive; NPC1 prom act: 3.2µM; ELG1 genotox: inconclusive

How did COc1ccc(-n2c(=O)[nH]c3cc(C(=O)NCCc4ccccc4)ccc3c2=O)cc1OC do in these assays?
Rab9 prom act: inactive[1.84 µM]; FLuc modulator: inactive; SMN2 splice up: inactive; NPC1 prom act: inactive; ELG1 genotox: inactive

How did COc1ccc2c(Sc3ccccc3)c(C(=O)NCCc3ccc(Cl)cc3)[nH]c2c1 do in these assays?
FLuc modulator: 5.36µM

How did NC(=O)c1ccc(-c2ncc(-c3ccccc3)o2)cc1 do in these assays?
Rab9 prom act: inconclusive; FLuc modulator: 2.13µM; SMN2 splice up: 0.501µM; NPC1 prom act: 0.282µM; ELG1 genotox: 0.184µM; Luc counter: inactive

What do the screens show for `N/C(Cc1ccc(Cl)cc1Cl)=N\OC(=O)Cc1ccc(Cl)cc1`?
Rab9 prom act: inactive; FLuc modulator: inactive; SMN2 splice up: inactive[1.84 µM]; NPC1 prom act: inactive; ELG1 genotox: inactive; Luc counter: inactive

What do the screens show for `Cc1ccc(CSc2nnc(-c3ccc4c(c3)OCO4)o2)cc1`?
Rab9 prom act: inactive; FLuc modulator: inconclusive; SMN2 splice up: inactive; NPC1 prom act: inactive; ELG1 genotox: inactive; Luc counter: inactive

Results for COC(=O)c1c(N)sc(Cc2ccccc2)c1C ?
Rab9 prom act: inactive; FLuc modulator: inactive; NPC1 prom act: inactive; ELG1 genotox: inactive; Luc counter: inactive

Results for O=C(OCC(=O)N1CCC(Cc2ccccc2)CC1)c1cccnc1Cl ?
ELG1 genotox: inactive

Results for NC(N)=NS(=O)(=O)c1ccc(N/C=C\C(=O)c2ccncc2)cc1 ?
Rab9 prom act: inactive; FLuc modulator: inactive; NPC1 prom act: inactive; ELG1 genotox: inactive; Luc counter: inactive

Results for N#C/C(=C\c1ccccc1)c1ccccn1 ?
Rab9 prom act: inconclusive; FLuc modulator: 19µM; SMN2 splice up: inactive; NPC1 prom act: inconclusive; ELG1 genotox: inconclusive; Luc counter: inactive

Results for Cc1cccc2c1-c1sc(C(=O)N3CCCCC3)cc1CO2 ?
Rab9 prom act: 3.98µM; FLuc modulator: 13.5µM; NPC1 prom act: 3.55µM; ELG1 genotox: inconclusive

How did CC[C@H](C)[C@H](NC(=O)c1ccccc1)C(=O)NC(CC(=O)O)c1ccc(F)cc1 (stereo partly specified) do in these assays?
Rab9 prom act: inactive; FLuc modulator: inactive; NPC1 prom act: inactive; ELG1 genotox: inactive

Results for O=C(O)c1ccc(/C=N/NC(=O)c2ccc3c(c2)OCCO3)cc1 ?
Rab9 prom act: inactive; FLuc modulator: 6.7µM; NPC1 prom act: inactive; ELG1 genotox: inconclusive

Results for CC(=O)Nc1ccc2nc(C3CC3)n(Cc3ccc(Cl)cc3)c(=O)c2c1 ?
Rab9 prom act: 3.5µM; FLuc modulator: 21µM; SMN2 splice up: 10µM; NPC1 prom act: 3.5µM; ELG1 genotox: inconclusive; Luc counter: inactive

How did CCn1c(-c2ccc(N(C)C)cc2)nc2ccccc21 do in these assays?
Rab9 prom act: inconclusive; FLuc modulator: 0.85µM; SMN2 splice up: 13µM; NPC1 prom act: inconclusive; ELG1 genotox: inactive; Luc counter: inactive

Results for Cc1ccc(Nc2nnc(SCC(=O)NCCN3C(=O)CSC3=O)s2)cc1C ?
Rab9 prom act: inactive; FLuc modulator: 1.7µM; NPC1 prom act: inconclusive; ELG1 genotox: inconclusive

Screens deposited in PubChem by National Center for Advancing Translational Sciences (NCATS).
